Test results: paper PMC8384837, “Expanding the binding specificity for RNA recognition by a PUF domain”
Changes are numbered by the printed parent chain.

Columns and labels:
Assay in all cases: yeast three-hybrid, YBZ-1, SC-Leu-His + 0.5 mM 3-AT, 4 days
Settings in all cases: tags: N-Gal4 AD-HA kept; label: inside an RPR1-promoter hybrid RNA with tandem MS2 sites; ssRNA
[1] = target: PUM1 PUF domain R5-LHV (Homo sapiens, UniProt Q14671 828-1176, C1007L;R1008H;Q1011V)
Outline: (§1)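 Pumilio-1 PUF domain libraries, randomized at the three base-contacting residues of each repeat, were co-expressed with matching RNA elements from a centromeric plasmid in strain YBZ-1, which carries a LexA–MS2 coat fusion and a HIS3 reporter. Transformants grew for four days on SC-Leu (input) or on SC-Leu-His + 0.5 mM 3-AT (selection), and the repeat regions were PCR-amplified and Illumina-sequenced. The interaction score is the log change in variant frequency from input to selection. That logarithm is base 2, with a pseudocount of 1 where a variant was absent.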

[2] = target: PUM1 PUF domain R5-PRC (Homo sapiens, UniProt Q14671 828-1176, C1007P;Q1011C)
Outline: as §1

[3] = target: PUM1 PUF domain R3-IRV (Homo sapiens, UniProt Q14671 828-1176, C935I;Q939V)
Outline: as §1

[4] = target: T1, PUM1 PUF domain R6-AFQ (Homo sapiens, UniProt Q14671 828-1176, N1043A;Y1044F)
T1 sequence: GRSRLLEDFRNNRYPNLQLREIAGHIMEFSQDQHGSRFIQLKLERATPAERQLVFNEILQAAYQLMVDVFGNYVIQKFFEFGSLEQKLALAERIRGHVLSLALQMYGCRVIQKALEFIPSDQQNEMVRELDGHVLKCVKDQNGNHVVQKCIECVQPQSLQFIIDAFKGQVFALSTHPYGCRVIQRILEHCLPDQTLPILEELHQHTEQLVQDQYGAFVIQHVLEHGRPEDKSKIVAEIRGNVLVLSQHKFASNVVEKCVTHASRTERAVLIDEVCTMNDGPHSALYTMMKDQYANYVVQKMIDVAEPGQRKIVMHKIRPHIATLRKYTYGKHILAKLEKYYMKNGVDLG
Outline: as §1

[5] = target: PUM1 PUF domain R3-IWL (Homo sapiens, UniProt Q14671 828-1176, C935I;R936W;Q939L)
Outline: as §1

[6] = target: PUM1 PUF domain R8-RYG (Homo sapiens, UniProt Q14671 828-1176, N1122R;Q1126G)
Outline: as §1

[7] = target: PUM1 PUF domain R4-GHP (Homo sapiens, UniProt Q14671 828-1176, N971G;Q975P)
Outline: as §1

[8] = target: PUM1 PUF domain R3-SSE (Homo sapiens, UniProt Q14671 828-1176, C935S;R936S;Q939E)
Outline: as §1

[9] = target: PUM1 PUF domain R5-RGR (Homo sapiens, UniProt Q14671 828-1176, C1007R;R1008G;Q1011R)
Outline: as §1

[10] = target: PUM1 PUF domain R5-KRR (Homo sapiens, UniProt Q14671 828-1176, C1007K;Q1011R)
Outline: as §1

[11] = target: PUM1 PUF domain R5-RMS (Homo sapiens, UniProt Q14671 828-1176, C1007R;R1008M;Q1011S)
Outline: as §1

[12] = target: PUM1 PUF domain R3-FRG (Homo sapiens, UniProt Q14671 828-1176, C935F;Q939G)
Outline: as §1

[13] = target: T2, PUM1 PUF domain R6-CFE (Homo sapiens, UniProt Q14671 828-1176, N1043C;Y1044F;Q1047E)
T2 sequence: T1 sequence with A216C, Q220E
Outline: as §1

[14] = target: PUM1 PUF domain R1-QRS (Homo sapiens, UniProt Q14671 828-1176, S863Q;Q867S)
Outline: as §1

[15] = target: PUM1 PUF domain R5-HFF (Homo sapiens, UniProt Q14671 828-1176, C1007H;R1008F;Q1011F)
Outline: as §1

[16] = target: PUM1 PUF domain R5-QGC (Homo sapiens, UniProt Q14671 828-1176, C1007Q;R1008G;Q1011C)
Outline: as §1

[17] = target: PUM1 PUF domain R7-RPM (Homo sapiens, UniProt Q14671 828-1176, S1079R;N1080P;E1083M)
Outline: as §1

[18] = target: PUM1 PUF domain R4-NRA (Homo sapiens, UniProt Q14671 828-1176, H972R;Q975A)
Outline: as §1

GGCUAGAACUAGUGGAUCCCCCGGCGCCCGGCGGCUCGAGCCCGGGUAAGUGUAAAUAGUCUGCAUGCCGCCGGGCGCCAUGCCUGCAGGUCGACUCUAGAAAACAUG
binding signal [1]: 3.57 log2 enrichment (interaction score) | binding signal [2]: 4.13 log2 enrichment (interaction score) | binding signal [3]: 2.93 log2 enrichment (interaction score) | binding signal [4]: 3.75 log2 enrichment (interaction score) | binding signal [5]: 4.86 log2 enrichment (interaction score) | binding signal [6]: 5.75 log2 enrichment (interaction score) | binding signal [7]: 5.41 log2 enrichment (interaction score) | binding signal [8]: 0.23 log2 enrichment (interaction score)

GGCUAGAACUAGUGGAUCCCCCGGCGCCCGGCGGCUCGAGCCCGGGUAAGUGUCAAUAGUCUGCAUGCCGCCGGGCGCCAUGCCUGCAGGUCGACUCUAGAAAACAUG
binding signal [1]: 1.43 log2 enrichment (interaction score) | binding signal [9]: 3.52 log2 enrichment (interaction score) | binding signal [10]: 3.6 log2 enrichment (interaction score) | binding signal [11]: 3.6 log2 enrichment (interaction score)

GGCUAGAACUAGUGGAUCCCCCGGCGCCCGGCGGCUCGAGCCCGGGUAAGUGUAAGUAGUCUGCAUGCCGCCGGGCGCCAUGCCUGCAGGUCGACUCUAGAAAACAUG
binding signal [12]: 5.59 log2 enrichment (interaction score) | binding signal [3]: 1.69 log2 enrichment (interaction score) | binding signal [5]: 2.77 log2 enrichment (interaction score) | binding signal [8]: 6.26 log2 enrichment (interaction score)

GGCUAGAACUAGUGGAUCCCCCGGCGCCCGGCGGCUCGAGCCCGGGUAAGUGGAAAUAGUCUGCAUGCCGCCGGGCGCCAUGCCUGCAGGUCGACUCUAGAAAACAUG
binding signal [13]: 2.88 log2 enrichment (interaction score)

GGCUAGAACUAGUGGAUCCCCCGGCGCCCGGCGGCUCGAGCCCGGGUAAGUGAAAAUAGUCUGCAUGCCGCCGGGCGCCAUGCCUGCAGGUCGACUCUAGAAAACAUG
binding signal [13]: 6.12 log2 enrichment (interaction score)

GGCUAGAACUAGUGGAUCCCCCGGCGCCCGGCGGCUCGAGCCCGGGUAAGUGUAAAUUGUCUGCAUGCCGCCGGGCGCCAUGCCUGCAGGUCGACUCUAGAAAACAUG
binding signal [14]: 2.7 log2 enrichment (interaction score)

GGCUAGAACUAGUGGAUCCCCCGGCGCCCGGCGGCUCGAGCCCGGGUAAGUGUUAAUAGUCUGCAUGCCGCCGGGCGCCAUGCCUGCAGGUCGACUCUAGAAAACAUG
binding signal [9]: 3.07 log2 enrichment (interaction score) | binding signal [11]: 2.79 log2 enrichment (interaction score) | binding signal [15]: 3.86 log2 enrichment (interaction score) | binding signal [16]: 2.19 log2 enrichment (interaction score)

GGCUAGAACUAGUGGAUCCCCCGGCGCCCGGCGGCUCGAGCCCGGGUAAGUUUAAAUAGUCUGCAUGCCGCCGGGCGCCAUGCCUGCAGGUCGACUCUAGAAAACAUG
binding signal [17]: 3.18 log2 enrichment (interaction score)

GGCUAGAACUAGUGGAUCCCCCGGCGCCCGGCGGCUCGAGCCCGGGUAAGUCUAAAUAGUCUGCAUGCCGCCGGGCGCCAUGCCUGCAGGUCGACUCUAGAAAACAUG
binding signal [17]: 0.93 log2 enrichment (interaction score)

GGCUAGAACUAGUGGAUCCCCCGGCGCCCGGCGGCUCGAGCCCGGGUAAGUGUAUAUAGUCUGCAUGCCGCCGGGCGCCAUGCCUGCAGGUCGACUCUAGAAAACAUG
binding signal [18]: 2.48 log2 enrichment (interaction score)

GGCUAGAACUAGUGGAUCCCCCGGCGCCCGGCGGCUCGAGCCCGGGUAAGCGUAAAUAGUCUGCAUGCCGCCGGGCGCCAUGCCUGCAGGUCGACUCUAGAAAACAUG
binding signal [6]: 5.66 log2 enrichment (interaction score)

GGCUAGAACUAGUGGAUCCCCCGGCGCCCGGCGGCUCGAGCCCGGGUAAGUGUACAUAGUCUGCAUGCCGCCGGGCGCCAUGCCUGCAGGUCGACUCUAGAAAACAUG
binding signal [7]: 5.4 log2 enrichment (interaction score)
